Hit rate of the full screen: of about 2,400 compounds, about 1,800 (75%) were called active. So high a share suggests a set chosen from earlier hits. Not all results are given here. Values without a mark were called inactive.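 How the source made its calls: active means inhibition above the primary screen limit, the mean inhibition of all tested compounds plus 3 SD (cut at about 25% in these data); inactive means the rest.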
Test system: tRNA 2'-phosphotransferase TPT1 [Candida albicans SC5314]
Experiment: tRNA 2'-phosphotransferase enzyme inhibition – biochemical, fluorescence polarization, triplicate, confirmation (AID 2149)
Conditions: recombinant caTPT1, fluorescence polarization, RNase T1 coupled; at 5 µM; stronger effect = higher value

SMILES | inhibition
CCN1C(=O)C(=Cc2c(C)n(CC(=O)NCC3CCCO3)c3ccccc23)C(=O)N(CC)C1=S (centres undefined) | 18.6%
COc1ccccc1N=Nc1c(O)[nH]c(=S)[nH]c1=O | 64.9% (active)
CCCCC(=O)N/N=C/c1c(O)n(CC)c(=S)n(CC)c1=O | 98.8% (active)
O=C1CC(=O)N(Cc2ccccc2)C(=O)N1CCCCCCN1C(=O)CC(=O)N(Cc2ccccc2)C1=O | 25.7% (active)
CC(C)n1c(=O)c(C=Nc2ccc(Br)cc2)c(O)n(Cc2ccco2)c1=O | 17.1%
O=C1NC(=O)N(Cc2ccco2)C(=O)/C1=C\c1ccc(-c2ccc(F)cc2)o1 | 11.4%
O=C1NC(=O)N(Cc2ccco2)C(=O)/C1=C\c1cccn1CCOc1ccccc1 | 6.57%
CC/C(=N\NC(=O)c1ccccc1O)c1c(O)n(Cc2ccccc2)c(=O)[nH]c1=O | 21.9%
COc1ccc(N2C(=O)/C(=C/c3ccco3)C(=O)NC2=S)cc1 | 27.9% (active)
